Shown are actives, neighbours in structure and some others; about 1.4% of the full set was active somewhere.
MbtI inh: MbtI salicylate synthase inhibitors, primary screen, biochemical, fluorescence intensity; P9WFX0; purified MbtI enzyme, fluorescence intensity read-out; inhibition, % (concentration not given with the values); hit rate 0.89% among 100,000; in the data active = inhibition mostly above about 56%, no sharp cut-off; inactive = mostly below about 77%
AID504770: growth inhibition of E. coli YBA685, primary screen, V. cholerae RctB inhibitors | hit rate 0.27% among 130,000 | z-score (no concentration beside the values) | E. coli YBA685 rctB-dependent plasmid, OD600 growth, 3 h; hits give low values; in the data active = z-score below about -2, passing the limit was not always enough
Mtb MenB inh: M. tuberculosis MenB inhibitors, primary screen, biochemical, absorbance; hit rate 0.43% among 100,000; inhibition, % (concentration not given with the values); AID 540299, 2011; MenB enzyme assay, absorbance read-out; in the data active = inhibition above about 21%, passing the limit was not always enough
Polio RdRp inh: poliovirus RdRp elongation inhibitors, primary screen, biochemical, fluorescence polarization, total intensity; poliovirus polymerase elongation; hits give low values; % elongation, % (compound at 16.7 µg/mL); hit rate 0.66% among 150,000; AID 588519, 2011; in the data active = % elongation below about 90%
Target sequence (P03300 1749-2209 limits assumed): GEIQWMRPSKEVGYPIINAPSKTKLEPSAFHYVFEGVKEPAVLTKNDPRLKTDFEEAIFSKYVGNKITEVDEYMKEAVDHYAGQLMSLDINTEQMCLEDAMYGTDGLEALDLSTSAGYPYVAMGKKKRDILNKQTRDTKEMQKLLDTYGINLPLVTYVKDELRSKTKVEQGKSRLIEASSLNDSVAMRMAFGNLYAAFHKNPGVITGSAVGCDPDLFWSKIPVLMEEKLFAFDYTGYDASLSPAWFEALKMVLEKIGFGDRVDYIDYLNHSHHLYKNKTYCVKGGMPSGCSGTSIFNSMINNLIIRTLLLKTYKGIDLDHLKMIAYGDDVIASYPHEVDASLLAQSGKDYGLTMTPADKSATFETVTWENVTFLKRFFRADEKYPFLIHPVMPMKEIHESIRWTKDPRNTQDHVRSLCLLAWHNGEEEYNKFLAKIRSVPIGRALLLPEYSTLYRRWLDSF
* hit, by the source's call; i = inactive; . = not tested or not shown.

SMILES	MbtI inh	AID504770	Mtb MenB inh	Polio RdRp inh
O=c1c(Br)cccc(Br)c1O	39	-3.5*	-169	105
CSC1=NCCN1C(=O)C1CCCCC1	2	0.35	-7	99
COc1cc(C(=O)Sc2ccc(Cl)cc2)cc(OC)c1OC	.	2.7	-28	84*
CC(=O)OC(OC(C)=O)C12C=CC(O1)C1C(=O)N(c3ccccc3-c3ccccc3)C(=O)C12 (stereo unspecified)	90*	-0.1	-10	98
CCc1ccc2nc(Cl)sc2c1	14	-1.3	-26	105
O=C1c2ccccc2C(=O)c2c1oc1c3c(ccc21)OCN(CCCn1ccnc1)C3	8	-0.9	-2	84*
CC(C)C(Nc1ncnc2ccc(Br)cc12)C(=O)O (stereo unspecified)	1	-0.5	2	105
COc1ccc(CCN2CC(=O)N3CCCC(C4=CC(=O)C=CC4=O)=C3C2=O)cc1OC	99*	-0.4	-13	95
O=C(CSc1ncc(C(F)(F)F)cc1Cl)NC(=O)CN1CCCC1=O	1	-1.1	-12	102
C(=Nc1ccc(-c2cnco2)cc1)c1cccnc1	.	-0.8	.	.
CC1SC(c2ccccc2)NC1=O (stereo unspecified)	91*	2	-128	100
O=C1Cc2ccccc2C(=O)N1Cc1ccco1	-7	0.65	.	76*
NC1=NC(=O)C(C(=O)NC2(C(F)(F)F)Oc3cc(Cl)c(Cl)cc3O2)S1 (stereo unspecified)	92*	0.25	0	105
CCOC(=O)c1c(NC(=O)c2ccccc2C(=O)O)sc2c1CCCC2	-1	-0.25	4	100
CC1CCC(C(C)C)C(OC(=O)COC(=O)c2cc(=O)[nH]c(=O)[nH]2)C1 (stereo unspecified)	5	0.85	-3	103
CCN(CC)CCNc1nc2c(c(=O)n(C)c(=O)n2C)n1Cc1ccc(F)cc1	-1	0.1	.	.
CNC(=S)N/N=C/c1cccc(Cl)c1	24	-0.5	-6	13*
Cc1snnc1C(=O)Oc1ccccc1-c1nnco1	-61	0.6	10	78*
COc1cccc2c(C)cc(=O)[nH]c12	-4	1.8	.	104
Cc1ccc(CCP(=O)(O)CCC(=O)O)cn1	-6	0.35	1	98
Cc1nn(Cc2c(Cl)cccc2Cl)c(Cl)c1CN1CCN(CC(=O)N2CCCC2)CC1	5	1.7	15	87*
Clc1ccc(C2=NNC(=NCc3ccc4c(c3)OCO4)SC2)cc1	47	-0.7	-29	85*
O=S1(=O)C=C(SCCN2CCOCC2)c2ccccc21	-2	-3.4*	-7	102
N#CC(C(=O)COc1ccccc1)c1ccccc1 (stereo unspecified)	54*	-1.4	-10	102
Cc1cccn(Cc2c(Cl)cccc2Cl)c1=O	11	0.05	-11	108
SMILES	MbtI inh	AID504770	Mtb MenB inh	Polio RdRp inh
O=C1NC(=O)C(=C/C=C/c2ccccc2)C(=O)N1	78*	-0.1	-73	104
COc1ccc(CNC(=O)Nc2cn(CC(C)C)c(=O)c3ccccc23)cc1	.	.	.	60*
CN1CCN(C(=O)c2cc3ccccc3nc2Cl)CC1	.	0.7	.	.
COCCn1c(SCC(=O)NCc2ccco2)nnc1-c1cccs1	6	1	-4	102
CC1=C/C(=N\S(=O)(=O)c2ccccc2)C=CC1=O	101*	-0.9	-27	103
COCc1c(CSSCc2cnc(C)c(O)c2COC)cnc(C)c1O	22	-0.45	38*	86*
COc1ccc(-n2c(C(C)N3CCCCC3)n[nH]c2=S)cc1 (stereo unspecified)	-6	-5.2*	1	103
CC(=O)n1c2ccccc2c2ccccc21	.	-0.4	.	.
COC(=O)CC1SC(=O)NC1=Nc1ccc(C)cc1 (stereo unspecified)	.	0.55	.	.
Cn1ncc(S(=O)(=O)Cc2ccccc2)c(Cl)c1=O	90*	-0.2	4	98
O=C(O)C(=O)/C=C(\O)c1ccccc1	.	1.1	.	.
COc1ccc(NC(=O)CC2SC(=Nc3ccccc3)N(c3ccccc3)C2=O)cc1 (stereo unspecified)	-1	0.25	-23	103
COc1cccc(C2CC(=O)N3CN(C4CCCCC4)CSC3=C2C#N)c1 (stereo unspecified)	.	.	.	77*
COC(=O)c1c(-c2cccs2)csc1NC(=O)c1cc(OC)cc(OC)c1	.	.	.	71*
CC(C)Cc1cc(C(=O)O)nc(=O)[nH]1	8	1.4	38*	99
CC(=O)N(C1=NCCCCS1)c1ccccc1	-19	-0.3	-9	104
CCS(=O)(=O)c1ncc(Cl)c(C(=O)Nc2ccc(Cl)cc2)n1	63*	-0.85	-14	103
O=C(/C=C/Sc1nc2ccccc2o1)c1ccccc1	54*	0.3	-6	97
CCOc1ccc(-c2cnc(N)s2)cc1	.	-0.7	-1	62*
S=C(S)N1CCCC1	96*	-3.5*	-60	108
CC(Oc1ccccc1)C(=O)N1CCCCCC1 (stereo unspecified)	-18	-0.35	.	.
Cc1ccc(/C=C/C(=O)NCC2CCN(C(=O)/C=C/c3ccc(C)o3)CC2)o1	89*	-0.55	-4	99
C=CCn1c(C)cc(C(=O)COC(=O)c2ccc(S(=O)(=O)N3CCCC3)cc2)c1C	7	2.5	15	109
Oc1ccc2ccccc2c1C1Nc2ccccc2-n2cccc21 (stereo unspecified)	-7	0.8	-21	105
O=C1COc2ccc(C(=O)CSC(=S)N3CCCC3)cc2N1	89	2.3	-49	81*
SMILES	MbtI inh	AID504770	Mtb MenB inh	Polio RdRp inh
O=C(CC1CCCC1)Nc1ccc(S(=O)(=O)C(F)F)cc1	-10	-0.3	-3	109
O=C(Nc1ccc2[nH]c(=O)[nH]c2c1)NC1CCCCC1	3	0.1	21	90*
NC(=S)N/N=C(/C(=O)c1ccccn1)c1ccccn1	91*	-0.7	-8	74*
Cc1ccc(S(=O)(=O)Nc2ccc(OCc3cc(=O)n4ccsc4n3)cc2)cc1	3	0.35	-22	102
Cn1ccnc1P(=O)(O)c1ccccc1	6	0.65	-2	88*
COc1ccccc1NS(=O)(=O)c1ccc2oc(=S)n(CN(C)CCC#N)c2c1	5	-0.3	-18	85*
Cc1oc2c(c1C(=O)NCc1ccccc1)C(=O)c1ccccc1C2=O	13	-1.1	-2	101
CCCNC(=O)c1ccc(NC(C)=O)cc1	.	0	-8	107
CN(C)CCN1C(=O)c2ccccc2Sc2ccccc2S1(=O)=O	.	-0.2	.	.
CC(=O)Nc1cccc(SSc2cccc(NC(C)=O)c2)c1	97*	-0.1	10	99
CC(C)C(=O)Nc1ccc2nc(SCC(=O)N3CCc4ccccc43)sc2c1	.	.	.	83*
CC(C)Cn1cc(NC(=O)N2CCN(c3ccccc3)CC2)c2ccccc2c1=O	-20	-0.45	0	98
O=C1CCCC2=C1C(c1cccs1)C1C(=O)c3ccccc3C1=N2 (stereo unspecified)	.	-0.55	-15	72*
